# Bioassay records as filed in PubChem.
# Cruzain inh Det: qHTS Assay for Promiscuous and Specific Inhibitors of Cruzain (with detergent); Cruzipain (Trypanosoma cruzi), P25779; hit rate 0.43% among 200,000; AID 1478, 2009; purified cruzain, Z-FR-AMC fluorescence, 0.01% Triton; Potency, µM, without a hit: max response, negative = inhibition, actives largely listed as inhibitors;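 note: plate controls were neutral wells for no effect and buffer without enzyme for full effect; nearly all actives have a fitted effect of over 40% in size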
# Target sequence (P25779 123-467 limits assumed): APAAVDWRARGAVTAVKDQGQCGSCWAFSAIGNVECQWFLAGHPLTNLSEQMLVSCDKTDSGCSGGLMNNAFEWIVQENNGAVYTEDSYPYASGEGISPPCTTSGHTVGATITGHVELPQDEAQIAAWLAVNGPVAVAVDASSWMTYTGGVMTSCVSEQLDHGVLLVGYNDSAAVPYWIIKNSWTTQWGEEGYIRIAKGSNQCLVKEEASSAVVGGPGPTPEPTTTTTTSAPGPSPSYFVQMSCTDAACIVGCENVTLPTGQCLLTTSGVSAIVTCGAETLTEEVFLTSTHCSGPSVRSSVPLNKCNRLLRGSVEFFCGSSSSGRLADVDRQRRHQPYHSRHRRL
#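 Read-out: AMC fluorescence (360 nm excitation, 450 nm emission), four reads over 2 min, first-to-third difference used. Conditions: cruzain 1.5 nM, Z-FR-AMC 2 uM, pH 5.5 acetate, 5 mM DTT, 0.01% Triton X-100.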
# Cruzain inh noDet: qHTS Assay for Promiscuous and Specific Inhibitors of Cruzain (without detergent) | Potency, µM, for inactives: max response, negative = inhibition, actives largely listed as inhibitors | Cruzipain (Trypanosoma cruzi), P25779 | AID 1476, 2009 | hit rate 2.3% among 200,000 | purified cruzain, Z-FR-AMC fluorescence, no detergent;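 note: plate controls were enzyme without inhibitor for no effect and buffer without enzyme for full effect; nearly all actives have a fitted effect of over 40% in size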
#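 Detergent-free condition (0.00005% Triton X-100) in acetate buffer pH 5.5 with DTT. 1.5 nM enzyme and compound were pre-mixed 15 min, then 2 uM Z-FR-AMC substrate added; reaction progress from fluorescence change between first and third reads (60 s).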
# * hit, by the source's call; ? = inconclusive. Rows were chosen to be rich in hits. Some 2.5% of all compounds tested hit in one or more screens of this group. Calls come from the whole dose curve; as a rule, active = well fitted curve in the direction sought with a large enough effect; inconclusive = small, poorly fitted or top-dose-only effect, or another doubt; inactive = no such curve, though single readings can be large; an effect the other way counts as inactive or inconclusive. Potency is the fitted concentration of half-maximal effect.
SMILES,Cruzain inh Det,Cruzain inh noDet
O=C(CN1C(=O)C2(SCC(=O)N2c2cccc(F)c2)c2ccccc21)NCCc1ccccc1 (configuration not stated),-3%,-12%
O=C(Cn1c(SCC(=O)Nc2ccc(F)cc2)nc2ccccc21)NCc1ccccc1Cl,2%,-15%
O=C1CCCC2=C1C(c1cn(-c3ccccc3)nc1-c1cccs1)c1c([nH]c(=O)[nH]c1=O)N2 (configuration not stated),14µM*,13µM*
CCOc1ccccc1NC(=O)c1nc[nH]c1C(=O)Nc1ccccc1OCC,3%,-5%
CC1CCN(c2nc(-c3ccc(C(C)(C)C)cc3)nc3ccccc23)CC1,-2%,0%
CCOCC(=O)Nc1nc2ccc(C)cc2s1,-4%,4%
COc1ccc(C(=O)N/N=C/c2ccc(OC(=O)c3cccs3)cc2)cc1,0%,?
Cn1c(=O)c2[nH]cnc2n(C)c1=O.[CH2-][C@H](Cc1cccc2cc(C(=O)O)c(=O)oc12)OC.[Hg].[OH-],1%,-2%
CCc1ccc(S(=O)(=O)NCCc2cn3ccccc3n2)s1,3%,2%
COc1ccc(CCNC(=O)c2cc3c(-c4ccc(OC)c(OC)c4)nn(C)c3s2)cc1OC,-11%,?
COc1cc(/C=C/c2ccc3cccc(OC)c3n2)c(OC(C)=O)c([N+](=O)[O-])c1,-4%,?
CCOc1ccc(-n2c(SCC(=O)Nc3ccc(OC)cc3)nc3c(c2=O)SCC3)cc1,-1%,-5%
COc1ccc(-n2nc(C(=O)N3CCN(c4cccc(C(F)(F)F)c4)CC3)c3c4ccccc4n(C)c3c2=O)cc1Cl,3%,22%
Cc1ccc(-n2c(COc3c(C)cccc3C)nnc2SCC(=O)Nc2nccs2)cc1,11%,25µM*
Cc1cccc(OCC(=O)Nc2ccccc2OCc2cc(=O)n3cc(C)ccc3n2)c1,5%,1%
CCCCOC(=O)c1ccc(NC(=O)c2ccc3c(c2)CCN3S(=O)(=O)c2ccccc2)cc1,0%,13µM*
Cc1cc(C(=O)COC(=O)C2=COCCO2)c(C)n1-c1ccc2c(c1)OCO2,-3%,-14%
Cc1ccc(NC(=O)c2cccc(NC(=O)/C=C/c3ccco3)c2)cc1C,-9%,-10%
O=C1CCCc2cc(S(=O)(=O)N3CCCC(C(=O)NCc4ccc(Cl)cc4)C3)ccc2N1 (configuration not stated),-5%,0%
Nc1nc(Cl)cc(NCCO)n1,1%,0%
Cc1ccc(C(=O)NCC(=O)OCC(=O)Nc2cc(C)c(C)cc2[N+](=O)[O-])cc1,8.9µM*,10µM*
COc1ccc(/C=C/C(=O)NCC(=O)N/N=C/c2cc(Br)ccc2OCc2ccccc2)cc1,3%,6.3µM*
Cc1cccc(NC(=O)C2CCCN(S(=O)(=O)c3ccc(Br)s3)C2)c1 (configuration not stated),-7%,?
CCc1ccc(C2CC(=O)c3c([nH]c(C(=O)OC4CCCCCC4)c3C)C2)cc1 (configuration not stated),1%,2%
CCOC(=O)c1[nH]c2ccc(OC)cc2c1NC(=O)c1nonc1C,6%,4%
SMILES,Cruzain inh Det,Cruzain inh noDet
Cc1oc(/N=C/c2c(O)ccc3ccccc23)c(C#N)c1C,-10%,13µM*
c1ccc2c(Nc3nc(N4CCOCC4)c4ccccc4n3)cccc2c1,-8%,-8%
Cc1cc2cc(CN(Cc3cccs3)C(=S)NCc3ccco3)c(=O)[nH]c2cc1C,-5%,?
Cc1cccc(NC(=O)CSc2nnc(-c3ccco3)c(-c3ccco3)n2)c1C,28µM*,7.9µM*
Cc1ccc(OCc2ccc(C(=O)Nc3nccs3)o2)cc1C,-1%,1%
Cc1ccc(NC(=O)CSc2nc(-c3ccc(C(C)(C)C)cc3)nc3cc(=O)[nH]n23)cc1C,-1%,4µM*
Cc1ccc(C)c(N2CCN(C(=O)c3cc4ccc5cccnc5c4[nH]3)CC2)c1,-7%,-26%
COC(=O)c1cc(NC(=O)CC2SC(=Nc3ccccc3)N(CCc3c[nH]c4ccccc34)C2=O)cc(C(=O)OC)c1 (configuration not stated),15%,5µM*
O=C(COc1cc(O)c2c(=O)cc(-c3ccccc3)oc2c1)c1ccc(F)cc1,-4%,13µM*
CCOc1ccc(-c2cccc(NS(=O)(=O)c3ccccc3C(F)(F)F)c2)nn1,-9%,0%
CC(c1ccccc1)N1CCn2c(nc3cc(NC(=O)c4cccs4)ccc32)C1 (configuration not stated),-4%,32µM*
CCOc1ccc(S(=O)(=O)N2CCc3ccccc3C2)cc1,0%,-15%
CCn1c(=N)c(C(=O)NC)cc2c(=O)n3cccc(C)c3nc21,14µM*,?
CCOC(=O)CSc1nc2cc(C(=O)NCc3ccco3)ccc2c(=O)n1-c1ccc(F)cc1,-1%,10µM*
Cn1c2ccc(F)cc2c2nnc(SCCN3CCCCC3)nc21,14µM*,13µM*
CNC(=S)N/N=C/c1cn(CCOc2cccc(OC)c2)c2ccccc12,-27%,25µM*
CCOC(=O)CSc1nc2cc(OCC)ccc2cc1C#N,-9%,-16%
COc1ccc(NC(=O)C2(c3ccc(NC(=O)c4ccc(OC)c(OC)c4)cc3)CCCC2)cc1,2%,2%
Cn1c(Sc2ccc(-c3cccnc3)n2C)ccc1-c1cccnc1,-11%,-8%
Cc1ccc(NC(=O)c2noc3c2CC(C(C)(C)C)CC3)cc1 (configuration not stated),5%,13µM*
Cc1cc(C)c2c(n1)nn1c(C)c(CCC(=O)NCc3ccccc3Cl)c(C)nc21,-1%,-8%
Cc1csc(NC(=O)Nc2ccc(Cl)cc2)n1,0%,?
COc1cccc(C(=O)NCC(=O)OCC(=O)Nc2cc(OC)c([N+](=O)[O-])cc2C)c1,22µM*,?
Clc1ccc(-c2nnc(SCc3ccon3)o2)c(Cl)c1,-3%,-2%
CCOc1ccc(NS(=O)(=O)c2ccc(NC(=O)N3CCCC3)cc2)cc1,-2%,7%
SMILES,Cruzain inh Det,Cruzain inh noDet
COc1ccc(Oc2nc3c(c(=O)n(C)c(=O)n3C)n2Cc2ccccc2Cl)cc1,0%,1%
CCn1c2ccccc2c2cc(NC(=O)C(C)Oc3ccccc3)ccc21 (configuration not stated),0%,?
Cc1ccc(NC(=S)NC(=O)c2ccc(F)cc2)cc1S(=O)(=O)Nc1ccccc1Cl,-5%,?
Cc1ccc(C)c(N2CCN(C(=O)CCCCCn3c(=O)[nH]c4ccccc4c3=O)CC2)c1,-1%,9%
CCOC(=O)CSc1nc(-c2ccc(OC)cc2)cc(C(F)(F)F)c1C#N,-3%,-3%
CN1CCN(c2ncc3nc(-c4ccc(F)cc4)c(=O)n(Cc4cccs4)c3n2)CC1,-3%,-6%
CCc1ccc(C(=O)COC(=O)C(NC(=O)C2CCC(C)CC2)C(C)C)cc1 (configuration not stated),-15%,-5%
Nc1c(C(=O)c2ccc3c(c2)OCO3)sc(Nc2ccccc2F)c1S(=O)(=O)c1ccccc1,-4%,?
O=C(NC1CCCCC1)c1cc(-c2ccco2)on1,0%,0%
O=C(NC(=S)Nc1ccc(N2CCCCC2)c(Cl)c1)c1ccc2c(c1)OCCO2,-1%,25µM*
CC(Sc1nc2c(c(=O)[nH]1)CCCC2)C(=O)Nc1cc(C(F)(F)F)ccc1Cl (configuration not stated),-6%,-8%
CCC(CC)C(=O)Nc1cc(-c2cccc(C)c2)nn1-c1ccccc1,-3%,3%
